Results filed as inconclusive are left out. Active and inactive are the calls of the source.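 Rule for the calls, unless noted: active = growth inhibition above 25% in both replicates, a cutoff set 3 SD above the mean; inconclusive = above 25% in only one replicate; inactive = the rest.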
Tests used:
[1] = OD615 S. cerevisiae growth inhibition, permissive medium, pilot counter-assay, permissive growth control for S. cerevisiae lifespan shortening project (AID 705); conditions: OD615, 24 h, at 10 µM, stronger effect = higher value
[2] = Restrictive medium S. cerevisiae growth inhibition, OD615, pilot screen of yeast lifespan reduction project, restrictive growth control (AID 706;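 active = growth inhibition above a set limit, 3 SD over mean compound inhibition, in both replicates, cut at about 43% in these data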;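 note: modified DeaD lifespan yeast strain shifted to restrictive glucose medium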); conditions: OD615, 48 h, at 10 µM, stronger effect = higher value
[3] = viability gain of MRP-1-high H69AR cells under doxorubicin, pilot screen, MRP-1 activator project, CellTiter-Glo, duplicate (AID 807;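 active = viability increase at or above a cutoff of the median across tested compounds plus 3 SD, cut at about 8.5% in these data, passing the limit was not always enough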;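 note: compound pretreatment 18-22 h then 72 h combined with doxorubicin; 0% = doxorubicin alone and 100% = vehicle without doxorubicin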); conditions: H69AR viability with doxorubicin, CellTiter-Glo luminescence; at 10 µM; stronger effect = higher value
[4] = growth suppression of beta-catenin knockout HCT116, pilot screen, human colon tumor cells (AID 823;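 active = cell viability at or below a set limit in both duplicate runs, the limit being the all-compound median minus 4 SD, cut at about 23% in these data, passing the limit was not always enough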;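 note: 0% = wells killed by 20 µM Hyamine and 100% = untreated DMSO cell wells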); conditions: CellTiter-Glo, 60 h, at 10 µM, stronger effect = lower value
[5] = growth suppression of PTEN-deleted HCT116, pilot screen, cell-based, HCT116 clonal line, CellTiter-Glo (AID 824;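 active = viability at or below 27.92% in each of two runs, the all-compound median minus 4 SD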;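 note: 0% = 20 µM Hyamine control and 100% = vehicle cell control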); conditions: 60 h, at 10 µM, stronger effect = lower value
[6] = RAM signaling pathway blockade in yeast – S. cerevisiae, Pdr1DBD-CYC8 efflux-inhibited sensitized strain, primary screen (AID 1298;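 active = RAM network inhibition above 8.4% in each of two replicates, 3 SD over the compound average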;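 note: 0% = DMSO untreated cells without growth and 100% = 10 µM 1-NA-PP1 full growth; higher means more yeast growth rescued from 5-FOA killing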); conditions: S. cerevisiae cbk1-as DSE1-URA3 strain, 5-FOA growth OD615, 2 d; at 50 µM; stronger effect = higher value
[7] = HUVEC growth inhibition – cell-based, human, primary screen (AID 575;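 active = viability at or below 30% in both replicate assays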;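 note: 100% = median of untreated cell wells with 0.1% DMSO on each plate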); conditions: HUVEC proliferation, CellTiter-Glo luminescence, 72 h; at 10 µM; stronger effect = lower value
[8] = reversal of MRP1-mediated doxorubicin resistance, pilot screen, H69AR cells, doxorubicin co-treatment (AID 601;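 active = viability loss from added drug above about 55%, and viability with drug at most 40%, in both replicates, limit read from the data, passing the limit was not always enough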); conditions: CellTiter-Glo, 72 h, at 10 µM; for differential viability (reversal): stronger effect = higher value
[9] = 384-well plate pilot, post-Golgi transport modulator project, inhibition of yeast transport mutant growth (AID 636; in the data active = inhibition above about 31%); conditions: absorbance 615 nm, about 18 h, stronger effect = higher value
[10] = growth suppression of yeast trafficking mutant, preliminary HTS, modulators of trafficking downstream of Golgi apparatus project, 1536-format plate, OD 615 nm (AID 637; in the data active = inhibition above about 30%); conditions: yeast transport mutant growth, absorbance 615 nm, 18 h; stronger effect = higher value
[11] = inhibitors of the yeast RAM network, pilot screen, dse1pr::URA3 reporter, 5-FOA selection (AID 869;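 active = inhibition over a set limit, the all-compound mean plus 3 SD, in both replicate runs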;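 note: 0% = DMSO wells with no growth and 100% = 10 µM 1-NA-PP1 with full growth; RAM network block rescues cells from 5-FOA so hits raise OD615 growth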); conditions: S. cerevisiae dse1pr::URA3 5-FOA growth, OD615, 2 d; at 10 µM; stronger effect = higher value; strain carries analog-sensitive mutant Cbk1 kinase
[12] = growth inhibitors of H69AR lung tumor, primary screen, human, duplicate replicates (AID 580;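 active = viability at or under a set limit in both replicates, limit being median viability minus 3 SD, cut at about 48% in these data, passing the limit was not always enough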;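 note: 100% = mean luminescence of untreated wells and 0% = no signal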); conditions: H69AR lung tumor cells viability, ATP luminescence, 72 h; at 10 µM; stronger effect = lower value
[13] = H69AR cells + 2 uM doxorubicin, measured here: viability with 2 uM doxorubicin, stronger effect = lower value
[14] = H69AR cells, compound alone cytotoxicity

Cn1c(=O)[nH]c(=O)c2c1nc(Sc1ccccc1)n2CCc1ccccc1
inactive: growth inhibition [1] -4.23% | growth inhibition [2] -5.96% | viability increase [3] -5.18% | viability [4] 91.6% | viability [5] 69.2% | RAM network inhibition [6] 7.53%

CCCCOc1ccc(S(=O)(=O)Nc2cc(OC)ccc2OC)cc1
inactive: growth inhibition [1] -1.52% | growth inhibition [2] -16.5% | viability increase [3] 0.92% | viability [4] 54.8% | viability [5] 71.3% | RAM network inhibition [6] 7.83%

Cc1ccc(C)c(N2CCN(CCCNC(=O)Cn3cc4c(n3)CCCCC4)CC2)c1
inactive: differential viability (reversal) ([8]; H69AR cells + 2 uM doxorubicin) -31.3% | inhibition [9] -2.69% | inhibition [10] 4% | growth inhibition [1] -6.4% | growth inhibition [2] -0.285% | viability increase [3] -7.67% | inhibition [11] 0.495% | RAM network inhibition [6] 4.06%
active: viability [7] 2.8% | viability [5] 19.6%
37.1%: viability [8, 14]
68.4%: viability [8, 13]

CN1C(=O)CSc2ccc(C(=O)O)cc21
inactive: growth inhibition [1] 0.925% | growth inhibition [2] -1.22% | viability increase [3] -0.35% | viability [4] 100% | viability [5] 100% | RAM network inhibition [6] -0.62%

CCN1CCN(c2cc(C)c3cc(NC(=O)c4cncc(Br)c4)ccc3n2)CC1
inactive: growth inhibition [1] -4.93% | growth inhibition [2] -2.12% | viability increase [3] -6.22% | RAM network inhibition [6] -0.98%

N#Cc1nc(-c2ccc(Cl)cc2)oc1NCCc1ccccn1
inactive: viability [7] 102% | viability [12] 104% | differential viability (reversal) ([8]; H69AR cells + 2 uM doxorubicin) 7.66% | inhibition [9] 0.39% | inhibition [10] 5.4% | growth inhibition [1] 1% | growth inhibition [2] 0.83% | viability increase [3] -0.49% | viability [4] 97.3% | inhibition [11] 1.07% | RAM network inhibition [6] 7.29%
96%: viability [8, 13]
104%: viability [8, 14]

CCOc1cc(-c2nc(-c3ccc(OC)cc3)no2)cc(OCC)c1OCC
inactive: growth inhibition [1] -4.43% | growth inhibition [2] -2.33% | viability increase [3] -3.25% | viability [4] 93.9% | viability [5] 89.5% | RAM network inhibition [6] 9.91%

CC(c1ccco1)N(C(=O)COc1ccc(Cl)cc1Cl)c1ccccn1 (stereo not drawn)
73.3%: viability [8, 13]
76.4%: viability [8, 14]
inactive: viability [7] 71.6% | viability [12] 76.4% | differential viability (reversal) ([8]; H69AR cells + 2 uM doxorubicin) 3.06% | inhibition [9] -6.71% | inhibition [10] -10.3% | growth inhibition [1] -10.9% | growth inhibition [2] -10.3% | viability increase [3] -4.89% | viability [5] 65.6% | inhibition [11] 2.06% | RAM network inhibition [6] 7.28%

COc1ccc(C(=O)c2oc3ccc(Br)cc3c2NC(C)=O)cc1
inactive: growth inhibition [1] -2.44% | growth inhibition [2] -3.18% | viability increase [3] -3.96% | viability [4] 97.7% | viability [5] 104% | RAM network inhibition [6] 1.07%

O=C(CSc1nc2c([nH]c3ccccc32)c(=O)n1-c1ccccc1)N1CCOCC1
inactive: growth inhibition [1] -7.05% | growth inhibition [2] -18.6% | viability increase [3] -6.19% | viability [4] 93.6% | viability [5] 87% | RAM network inhibition [6] 5.28%

COc1ccccc1OCC(O)CN1C(=O)NC(C)(C)C1=O (stereo not drawn)
inactive: growth inhibition [1] -7.73% | growth inhibition [2] -7.44% | viability increase [3] -0.34% | viability [4] 93.4% | viability [5] 91.6% | RAM network inhibition [6] 2.29%

Clc1cc(Br)ccc1OCCOCCN1CCOCC1
inactive: growth inhibition [1] -3.75% | growth inhibition [2] 2.38% | viability increase [3] 0.57% | viability [4] 93.5% | viability [5] 91.7% | RAM network inhibition [6] 0.08%

CC1(C)Cc2c(c(=S)nc(-c3ccccc3)n2CCCN2CCOCC2)CO1
inactive: growth inhibition [1] -12.8% | growth inhibition [2] 6.05% | viability increase [3] -3.1% | viability [4] 97.2% | RAM network inhibition [6] 2.19%

CN(CC(=O)N1CCc2ccccc2C1)S(=O)(=O)c1ccc2c(c1)c(=O)n(C)c(=O)n2C
inactive: growth inhibition [1] -12.3% | growth inhibition [2] -9.22% | viability increase [3] -3.24% | viability [4] 98.4% | viability [5] 90.2% | RAM network inhibition [6] 5.95%

Cc1cccc(-c2nc(CS(=O)CC(=O)N3CCN(C)CC3)c(C)o2)c1 (stereo not drawn)
inactive: growth inhibition [1] -8.17% | growth inhibition [2] -8.82% | viability increase [3] -1.78% | viability [4] 95.9% | viability [5] 99.5% | RAM network inhibition [6] 2.3%

N#CC(=C1SC=CS1)c1nc(-c2ccccc2)cs1
inactive: growth inhibition [1] 5.05% | growth inhibition [2] -6.89% | viability increase [3] -3.21% | viability [4] 84.4% | RAM network inhibition [6] 9.12%

COC(=O)c1ccc(Nc2ncnc3c2cnn3-c2cccc(C)c2)cc1
inactive: growth inhibition [1] -13% | growth inhibition [2] -25.2% | viability increase [3] -3.78% | viability [4] 109% | viability [5] 93.4% | RAM network inhibition [6] 10.5%

COCCn1c(=O)[nH]c2cc(C(=O)NCCCN3CCN(c4ccc(F)cc4)CC3)ccc2c1=O
inactive: viability [7] 97.8% | viability [12] 100% | differential viability (reversal) ([8]; H69AR cells + 2 uM doxorubicin) 3.64% | inhibition [9] 0% | inhibition [10] -2.38% | growth inhibition [1] -12.8% | growth inhibition [2] -0.415% | viability increase [3] -0.08% | viability [4] 86.2% | inhibition [11] 0.63% | RAM network inhibition [6] 8.31%
96.6%: viability [8, 13]
100%: viability [8, 14]

O=C(Nc1c(C(=O)Nc2ccccc2)cnn1-c1ccccc1)c1ccco1
inactive: growth inhibition [1] -3.7% | growth inhibition [2] -2.03% | viability increase [3] -4.51% | viability [4] 94.4% | viability [5] 94.3% | RAM network inhibition [6] 2.51%

Cc1ccc(-c2cc(C(F)F)nc(NCc3cccnc3)n2)cc1
inactive: viability [7] 63.9% | viability [12] 80.3% | differential viability (reversal) ([8]; H69AR cells + 2 uM doxorubicin) -2.5% | inhibition [9] -2.63% | inhibition [10] 0.48% | growth inhibition [1] 4.57% | growth inhibition [2] -8.25% | viability [4] 51% | viability [5] 64.2% | inhibition [11] 1.65% | RAM network inhibition [6] 0.76%
82.8%: viability [8, 13]
80.3%: viability [8, 14]

CCOC(=O)N1CCC(N2C(=O)c3ccc(C(=O)Nc4ccc(F)cc4F)cc3C2=O)CC1
inactive: growth inhibition [1] -2.61% | growth inhibition [2] -7.76% | viability increase [3] -6.61% | viability [4] 91.1% | viability [5] 94.4% | RAM network inhibition [6] 4.78%

CCC(=O)N1c2ccccc2-c2nnc(SC)nc2OC1c1ccc(OC)c(OC)c1 (stereo not drawn)
inactive: growth inhibition [1] -7.65% | growth inhibition [2] -7.5% | viability increase [3] -2.71% | viability [4] 102% | viability [5] 94.1% | RAM network inhibition [6] 1.85%

CC(=O)c1cccc(NC(=O)CCS(=O)(=O)c2cccc3nonc23)c1
inactive: growth inhibition [1] -9.88% | growth inhibition [2] -7.91% | viability increase [3] -3.46% | viability [4] 93.5% | viability [5] 93.2% | RAM network inhibition [6] 3.02%

CCOc1ccc(N(CC(=O)NC(C)CC)S(=O)(=O)c2c(C)noc2C)cc1 (stereo not drawn)
inactive: growth inhibition [1] -4.58% | growth inhibition [2] -11.1% | viability increase [3] -0.76% | viability [4] 99.3% | viability [5] 93.1% | RAM network inhibition [6] 2.66%

COc1ccc(N2CCN(C(=O)c3cc4c(-c5ccc(Cl)cc5)nn(C)c4s3)CC2)cc1
inactive: growth inhibition [1] 2.67% | growth inhibition [2] -4.22% | viability increase [3] -3.45% | viability [4] 78.6% | viability [5] 71.4% | RAM network inhibition [6] 3.98%

CCSC1=C(C#N)C(c2cccc(O)c2)CC(=O)N1 (stereo not drawn)
inactive: growth inhibition [1] -2.26% | growth inhibition [2] -11% | viability increase [3] -1.66% | viability [4] 98.2% | viability [5] 97.1% | RAM network inhibition [6] 3.85%

CCn1c(=O)c2cc(C(=O)NCc3cccs3)sc2c2ccccc21
inactive: growth inhibition [1] -11.3% | growth inhibition [2] -8.09% | viability increase [3] -5.17% | viability [4] 102% | viability [5] 95.9% | RAM network inhibition [6] 4.3%

COc1ccc(-c2cn3c(C)c(C(=O)N4CCN(c5ccc(F)cc5)CC4)sc3n2)cc1
inactive: growth inhibition [1] -0.17% | growth inhibition [2] -2.07% | viability increase [3] 0.81% | viability [4] 101% | viability [5] 103% | RAM network inhibition [6] 5.28%

O=C(Cn1c(=O)oc2cc(S(=O)(=O)N3CCCCCC3)ccc21)NC1CCCCC1
inactive: growth inhibition [1] -4.92% | growth inhibition [2] -8.79% | viability increase [3] -4.28% | viability [4] 101% | viability [5] 93.8% | RAM network inhibition [6] 3.25%

CCn1cc(C(=O)NC2CCCCC2)c(=O)c2cc(S(=O)(=O)N(C)C)ccc21
inactive: growth inhibition [1] -0.125% | growth inhibition [2] 2.4% | viability increase [3] -1.45% | viability [4] 102% | viability [5] 94.7% | RAM network inhibition [6] -1.57%

CC(C)OCCCNS(=O)(=O)c1ccc2c(c1)oc(=O)n2C
inactive: growth inhibition [1] -13.3% | growth inhibition [2] -6.73% | viability increase [3] -1.3% | viability [4] 101% | viability [5] 97% | RAM network inhibition [6] 0.04%

COc1ccccc1CCNC(=O)CSc1nc(-c2ccco2)cc(C(F)(F)F)n1
inactive: growth inhibition [1] -13.3% | growth inhibition [2] -5.15% | viability increase [3] -1.65% | viability [4] 102% | viability [5] 93.7% | RAM network inhibition [6] 6.42%

Clc1ccc(-c2nnc(SCc3nc(-c4ccccc4)no3)o2)cc1
inactive: growth inhibition [1] -10.1% | growth inhibition [2] -9.97% | viability increase [3] -3.34% | viability [4] 99.2% | viability [5] 91.7% | RAM network inhibition [6] 4.9%
